# Laboratory results as given in PMC5540273 (PLoS ONE, 2017).
# Legend:
# Conditions in all cases: concentration: 1 μM, replicates: in singlicate; n = 1
# TNNI3K = test system: TNNI3K
# TRKA = test system: T1, TRKA
# T1 construct: gene NTRK1
# TRKB = test system: TRKB
# TRKC = test system: T2, TRKC
# T2 construct: gene NTRK3
# TRPM6 = test system: TRPM6
# TSSK1B = test system: TSSK1B
# TSSK3 = test system: TSSK3
# TTK = test system: TTK
# TXK = test system: TXK
# [1] = test system: TYK2(JH1domain-catalytic)
# 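Also: KINOMEscan kinase panel screen.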
structure (smiles),measurement,setting,value
Cl.Cl.NCC(NCc1ccc(-c2ccnc3[nH]ccc23)s1)c1ccccc1 (stereo not shown) [GSK1321565],%Inh,TNNI3K,0%
same,%Inh,TRKA,98.5%
same,%Inh,TRKB,72%
same,%Inh,TRKC,70%
same,%Inh,TRPM6,0%
same,%Inh,TSSK1B,38%
same,%Inh,TSSK3,16%
same,%Inh,TTK,0%
same,%Inh,TXK,25%
same,%Inh,[1],80%
COc1ccc(Nc2nccc(NCCNC(=O)c3cc4ccccc4s3)n2)cc1 [GSK1379896],%Inh,TNNI3K,13%
same,%Inh,TRKA,18%
same,%Inh,TRKB,0%
same,%Inh,TRKC,0%
same,%Inh,TRPM6,34%
same,%Inh,TSSK1B,0%
same,%Inh,TSSK3,20%
same,%Inh,TTK,0%
same,%Inh,TXK,0%
same,%Inh,[1],25%
COC(=O)Nc1nc2ccc(Oc3ccc(NC(=O)Nc4cc(C(F)(F)F)ccc4F)cc3)cc2n1C.Cl [GW692089],%Inh,TNNI3K,72%
same,%Inh,TRKA,100%
same,%Inh,TRKB,84%
same,%Inh,TRKC,96.5%
same,%Inh,TRPM6,0%
same,%Inh,TSSK1B,0%
same,%Inh,TSSK3,0%
same,%Inh,TTK,17%
same,%Inh,TXK,0%
same,%Inh,[1],26%
O=C(O)C(F)(F)F.O=C(O)C(F)(F)F.O=c1[nH]ccc2nc(N[C@@H]3CCCNC3)nc(Nc3ccc(S(=O)(=O)N4CCOCC4)cc3)c12 [GSK2177277],%Inh,TNNI3K,15%
same,%Inh,TRKA,100%
same,%Inh,TRKB,92.5%
same,%Inh,TRKC,98%
same,%Inh,TRPM6,19%
same,%Inh,TSSK1B,95.1%
same,%Inh,TSSK3,99.7%
same,%Inh,TTK,96.8%
same,%Inh,TXK,35%
same,%Inh,[1],99.7%
COc1cc(Nc2ncc3c(C)nc(-c4cc5ccccc5[nH]4)n3n2)cc(OC)c1OC [GW869516],%Inh,TNNI3K,33%
same,%Inh,TRKA,4%
same,%Inh,TRKB,0%
same,%Inh,TRKC,0%
same,%Inh,TRPM6,0%
same,%Inh,TSSK1B,6%
same,%Inh,TSSK3,0%
same,%Inh,TTK,36%
same,%Inh,TXK,10%
same,%Inh,[1],0%
CCc1ccc(-c2ccc3c(c2)-c2c(cnn2C)S(=O)(=O)N3C)cc1,%Inh,TNNI3K,0%
same,%Inh,TRKA,0%
same,%Inh,TRKB,0%
same,%Inh,TRKC,0%
same,%Inh,TRPM6,1%
same,%Inh,TSSK1B,5%
same,%Inh,TSSK3,0%
same,%Inh,TTK,0%
same,%Inh,TXK,0%
same,%Inh,[1],0%
Cc1cccc(NC(=O)Nc2ccc(Oc3ncnc4ccn(C)c34)cc2)c1,%Inh,TNNI3K,0%
same,%Inh,TRKA,20%
same,%Inh,TRKB,35%
same,%Inh,TRKC,57%
same,%Inh,TRPM6,0%
same,%Inh,TSSK1B,19%
same,%Inh,TSSK3,0%
same,%Inh,TTK,0%
same,%Inh,TXK,0%
same,%Inh,[1],0%
O=C(Nc1cccc(-c2nn3ccccc3c2-c2ccnc(Nc3cccc(C(F)(F)F)c3)n2)c1)c1c(F)cccc1F [GSK292658],%Inh,TNNI3K,0%
same,%Inh,TRKA,0%
same,%Inh,TRKB,0%
same,%Inh,TRKC,0%
same,%Inh,TRPM6,11%
same,%Inh,TSSK1B,2%
same,%Inh,TSSK3,5%
same,%Inh,TTK,20%
same,%Inh,TXK,48%
same,%Inh,[1],20%
Cl.Cl.NCC(C(=O)Nc1cc(Br)c(-c2ccnc3[nH]ccc23)s1)c1ccccc1 (stereo not shown) [GSK1269851],%Inh,TNNI3K,12%
same,%Inh,TRKA,19%
same,%Inh,TRKB,28%
same,%Inh,TRKC,31%
same,%Inh,TRPM6,7%
same,%Inh,TSSK1B,21%
same,%Inh,TSSK3,4%
same,%Inh,TTK,0%
same,%Inh,TXK,0%
same,%Inh,[1],22%
CN(C)Cc1ccc(-c2ccc3c(Nc4ccc(Oc5ccccn5)cc4)ccnc3c2)o1 [GW567148],%Inh,TNNI3K,0%
same,%Inh,TRKA,100%
same,%Inh,TRKB,31%
same,%Inh,TRKC,35%
same,%Inh,TRPM6,52%
same,%Inh,TSSK1B,0%
same,%Inh,TSSK3,6%
same,%Inh,TTK,0%
same,%Inh,TXK,0%
same,%Inh,[1],30%
COc1cccc(C2=C(Nc3ccc(Cl)c(C(=O)O)c3)C(=O)NC2=O)c1 [SB-390769],%Inh,TNNI3K,13%
same,%Inh,TRKA,0%
same,%Inh,TRKB,48%
same,%Inh,TRKC,34%
same,%Inh,TRPM6,0%
same,%Inh,TSSK1B,30%
same,%Inh,TSSK3,16%
same,%Inh,TTK,0%
same,%Inh,TXK,3%
same,%Inh,[1],100%
Cl.c1ccc(-c2ccc3c(Nc4ccc5[nH]ncc5c4)ccnc3c2)nc1 [GW440137],%Inh,TNNI3K,0%
same,%Inh,TRKA,0%
same,%Inh,TRKB,16%
same,%Inh,TRKC,17%
same,%Inh,TRPM6,25%
same,%Inh,TSSK1B,12%
same,%Inh,TSSK3,7%
same,%Inh,TTK,3%
same,%Inh,TXK,74%
same,%Inh,[1],14%
Cc1ccc(F)c(C(=O)Nc2cccc(-c3nn4ccccc4c3-c3ccnc(Nc4cccc(F)c4)n3)c2)c1F [GSK361061],%Inh,TNNI3K,37%
same,%Inh,TRKA,33%
same,%Inh,TRKB,0%
same,%Inh,TRKC,0%
same,%Inh,TRPM6,36%
same,%Inh,TSSK1B,10%
same,%Inh,TSSK3,19%
same,%Inh,TTK,39%
same,%Inh,TXK,52%
same,%Inh,[1],0%
CCCCc1nn2ncccc2c1-c1ccnc(Nc2ccc(N3CCN(C)CC3)cc2)n1 [GW684941],%Inh,TNNI3K,41%
same,%Inh,TRKA,88%
same,%Inh,TRKB,78%
same,%Inh,TRKC,66%
same,%Inh,TRPM6,61%
same,%Inh,TSSK1B,9%
same,%Inh,TSSK3,7%
same,%Inh,TTK,50%
same,%Inh,TXK,74%
same,%Inh,[1],44%
c1ccc(Oc2ccc(Nc3ccnc4cc(-c5ccc(CNCCN6CCOCC6)o5)ccc34)cc2)nc1 [GW567145],%Inh,TNNI3K,0%
same,%Inh,TRKA,100%
same,%Inh,TRKB,53%
same,%Inh,TRKC,42%
same,%Inh,TRPM6,14%
same,%Inh,TSSK1B,0%
same,%Inh,TSSK3,2%
same,%Inh,TTK,7%
same,%Inh,TXK,1%
same,%Inh,[1],0%
CNC(=O)c1ccccc1Nc1nc(Nc2ccc(N3CCOCC3)cc2)ncc1Cl.Cl [GSK1576028],%Inh,TNNI3K,50%
same,%Inh,TRKA,100%
same,%Inh,TRKB,96.6%
same,%Inh,TRKC,97.1%
same,%Inh,TRPM6,75%
same,%Inh,TSSK1B,15%
same,%Inh,TSSK3,17%
same,%Inh,TTK,95%
same,%Inh,TXK,97.6%
same,%Inh,[1],99.9%
